Experimental findings from ChEMBL document CHEMBL4513216, “Probing the Open Global Health Chemical Diversity Library for Multistage-Active Starting Points for Next-Generation Antimalarials” (ACS Infect Dis, 2020) are described below.

Among all 69,000 compounds or so, about 8,600 (12%) showed an effect of 50% or more. The sample as a whole holds a higher share of strong results than the screen did.

The subject of the experiment is Plasmodium berghei. The experiment is described as follows: Screen against P. berghei liver stage (PbLuc), transformed with Luciferase, at 10uM. The experiment is classed as functional, HepG2. The conditions noted are these: tested at 10 uM.
`Cc1ccc(N2CC[C@H]3OCC[C@@]3(C(=O)NCC3CC3)C2)nn1`: the INHIBITION was 12.5%.

Take `CSCCN1CCC(NC(=O)OC(C)(C)C)CC1`: the INHIBITION is reported as -19.7%.

For the molecule `CNC(=O)CCN1CCCCCC1c1ccc(C)o1` (stereo not drawn), the INHIBITION is 72.5%.

With `Cc1cc(C)c2nc(CN3CCOCC(O)C3)cc(O)c2c1` (stereo not drawn), the INHIBITION was found to be 17.6%.

As for `CC(=O)N1CCCC2(CN(Cc3ccc(C)s3)CCO2)C1` (stereo not drawn), the INHIBITION was found to be -46.8%.

For `CCCOCCN1CCC2(CC1)CC(=O)N(Cc1cc(F)cc(F)c1)C2`, the INHIBITION worked out at 64.1%.

Take `O=C(NC1CCC1)[C@@H]1CCO[C@@H]2CCN(C3CCCC3)C[C@H]21`: the INHIBITION is given as -25.2%.

As to `CCCC(=O)N(CCCN1CCOCC1)c1nc2c(F)cccc2s1`, the INHIBITION is listed as 32.1%.

In the case of `CCN(CC)C(=O)c1ccn(COc2ccc(F)cc2)n1`, the INHIBITION stood at 1.04%.

For the molecule `c1ccc2c(c1)CCN2c1nc(N2CCOCC2)c2nn[nH]c2n1`, the INHIBITION came to 39.9%.

Regarding `CNC(=O)c1cnc2n1CCN(Cc1cccnc1)C2`, the INHIBITION was 49.1%.

On to `CCc1nnc(Nc2cc(C)nc(C3CN(C(C)=O)CCO3)c2)s1` (stereo not drawn), for which the INHIBITION is given as -4.25%.

Regarding `CN(C)Cc1nc2c(o1)CN(C(=O)c1ccncc1F)C2`, the INHIBITION came out at 24.9%.

In the case of `COc1ccc(Cl)cc1NCCC(=O)NCCNc1cnccn1`, the INHIBITION stood at 14.4%.

Turning to `CCN(CC(C)O)C(=O)Nc1cnn(CCOC)c1` (stereo not drawn), the INHIBITION is recorded as 29.8%.

As to `CCC1=N[C@@]2(CC[C@@H]3CN(CC)C[C@@H]32)C(=O)N1C`, the INHIBITION was determined as 23.1%.

On to `CCOc1ncccc1CNC(=O)c1c(C)oc(C)c1C`, for which the INHIBITION is listed as 29.75%.

Turning to `Cc1c(I)cccc1C(=O)NCc1ncc[nH]1`, the INHIBITION is given as 57%.

In the case of `NC(=O)NC(=O)CCN1CCCC1c1cccc2c1OCCO2` (stereo not drawn), the INHIBITION stood at 27.7%.

As to `COCCN1CCN(Cc2c(C3CCNCC3)[nH]c3ncccc23)CC1`, the INHIBITION is recorded as -12.9%.

As for `CCO[C@H]1C[C@@H](O)C12CCN(C(=O)CC(F)(F)F)CC2`, the INHIBITION stood at 90.2%.

Turning to `CNC(=O)c1ccc(C2CN(CC(=O)N(C)C)CCO2)nc1` (stereo not drawn), the INHIBITION is given as -3.94%.

Consider `CC(C)N1CCc2ncn(C)c2C1C(=O)NCCN1CCCC1` (stereo not drawn), for which the INHIBITION is on record as 67.4%.

Regarding `Cc1csc2c(N3CCC(NCCCc4cnn(C)c4)CC3)ncnc12`, the INHIBITION is listed as 31.6%.

With `Cc1ccccc1C(=O)NCCCN1CCc2ccccc2C1`, the INHIBITION is listed as 25.6%.

Regarding `CNc1nc2c(c(C(=O)N3CCCC3)n1)CN(C(=O)c1cccs1)CC2`, the INHIBITION stood at -37.9%.

For the molecule `NC(=O)C1CCN(C(=O)NC2CCc3cc(Cl)ccc32)CC1` (stereo not drawn), the INHIBITION was found to be 18.4%.

For `CNc1ccnc(N2C[C@@H](C)[C@](O)(C3CCC3)C2)n1`, the INHIBITION came out at 30.1%.

As for `Cc1cccc(C(C)C)c1NC(=O)CN(C)C(C)c1nccs1` (stereo not drawn), the INHIBITION amounted to 73.6%.

Regarding `CCc1nc(CN(C)C2CCN(CC(=O)N(C)C)C2)no1` (stereo not drawn), the INHIBITION is 24%.

Regarding `CC(C)NC(=O)N1CCN(C(=O)C2CCOCC2)CC2(CNC(=O)C2)C1` (stereo not drawn), the INHIBITION was 1.9%.

Take `c1cnc(N2CCC3(CC2)CC(NCC2CC2)c2ccccc23)nc1` (stereo not drawn): the INHIBITION worked out at 88.1%.

Consider `Cc1nn(C)c(C)c1CCC(=O)NCc1cccnc1OC1CCCC1`, for which the INHIBITION stood at 56.6%.

On to `Cc1ccsc1CNC(=O)N1CCC(Cc2cnn(C)c2)C1` (stereo not drawn), for which the INHIBITION is on record as 11.083%.

For the molecule `Cc1cccc(C(=O)NC2CCN(c3cnn(C)c3)C2=O)c1C` (stereo not drawn), the INHIBITION turned out to be 30.5%.

Regarding `CN(C)C[C@@H]1CN(C(=O)CCC2CCCC2)C[C@@H]1CO`, the INHIBITION is 28.2%.

`CC(C)CCNC(=O)Cc1cnc(-n2cccc2)s1`: the INHIBITION was 37.4%.

For the molecule `Cn1cc(C(=O)NCc2cncc3c2CCN(c2ccccn2)C3)cn1`, the INHIBITION is on record as 34%.

`O=C([C@H]1C[C@H]2OCC[C@H]2N(CC2CC2)C1)N1CCCC1`: the INHIBITION is recorded as 82.2%.

Regarding `Cc1noc(C)c1CN(C)Cc1csc(-c2ccc(F)cc2)n1`, the INHIBITION amounted to 77.4%.

Turning to `Cc1ccc(C)c(-n2nnnc2SCN2CCCCC2=O)c1`, the INHIBITION was 13.7%.

Regarding `COc1cccc(S(=O)(=O)CCN2CCCN(C(C)=O)CC2)c1`, the INHIBITION is 45.8%.

Regarding `Cc1oc(-c2ccccc2)nc1CN1CCC(c2ccnn2C)CC1`, the INHIBITION came out at 69.7%.

`COc1ccccc1C(=O)N1CC(=O)N(Cc2ccco2)CC(O)C1` (stereo not drawn): the INHIBITION came to 26.8%.

For `Cn1cccc1C(=O)N1C[C@@H]2CCN(c3cccnc3)C[C@@H]2C1`, the INHIBITION stood at 36.9%.

As to `Cc1ncc(C(=O)N2CCCC(Cc3nccs3)C2)cn1` (stereo not drawn), the INHIBITION is 29.3%.

For the molecule `CSCC(=O)N1C[C@@H]2CC[C@H]1CN(Cc1ccccc1)C2`, the INHIBITION is -79.7%.

Regarding `COc1ccc(C(=O)N2Cc3c(Cn4ccnc4)nn(C)c3C2)cc1`, the INHIBITION is reported as 32.4%.

As for `Cc1cncc(C(=O)N2CCC3(CC2)NC(=O)CC3c2ccccc2)c1` (stereo not drawn), the INHIBITION is recorded as -3.88%.

As to `Cc1c(-c2ccccc2)ncn1CCCNc1cccnc1`, the INHIBITION stood at 22.7%.

For the molecule `CCN(Cc1ccc(C(C)=O)cc1)CC1CCOCC1`, the INHIBITION came to 14.6%.

With `O=C1NC2(CCN(C(=O)Cc3ccsc3)CC2)CC1c1ccccc1` (stereo not drawn), the INHIBITION stood at -4.88%.

Regarding `CN(C)S(=O)(=O)N1C[C@@H]2C[C@H](C(=O)NCc3ccccc3)[C@H](C1)O2`, the INHIBITION was 21.5%.
